Laboratory results published in PubChem BioAssay AID1851 (National Center for Advancing Translational Sciences (NCATS), 2009).
Screen size: about 16,000 compounds; about 2,600 (16%) were called active. Roughly 20% stayed inconclusive and do not appear here. These entries were drawn from the full list. A number with no mark means an inactive call. Calls come from the whole dose curve; as a rule, active = well fitted curve in the direction sought with a large enough effect; inconclusive = small, poorly fitted or top-dose-only effect, or effect the other way; inactive = no such curve, though single readings can be large or run the other way.

Each compound was assayed against Cytochrome P450 2D6 (Homo sapiens) (UniProt P10635) (assay: Cytochrome panel assay with activity outcomes). Conditions: recombinant CYP, pro-luciferin dealkylation, luminescence, p450-cyp2d6; series mostly up to 57.1 µM; activity, negative = inhibition: at the top concentration.
% is set by controls: 0 for no effect and ±100 for the full control effect.

Chain of Cytochrome P450 2D6 (Homo sapiens) (P10635 whole entry, looked up): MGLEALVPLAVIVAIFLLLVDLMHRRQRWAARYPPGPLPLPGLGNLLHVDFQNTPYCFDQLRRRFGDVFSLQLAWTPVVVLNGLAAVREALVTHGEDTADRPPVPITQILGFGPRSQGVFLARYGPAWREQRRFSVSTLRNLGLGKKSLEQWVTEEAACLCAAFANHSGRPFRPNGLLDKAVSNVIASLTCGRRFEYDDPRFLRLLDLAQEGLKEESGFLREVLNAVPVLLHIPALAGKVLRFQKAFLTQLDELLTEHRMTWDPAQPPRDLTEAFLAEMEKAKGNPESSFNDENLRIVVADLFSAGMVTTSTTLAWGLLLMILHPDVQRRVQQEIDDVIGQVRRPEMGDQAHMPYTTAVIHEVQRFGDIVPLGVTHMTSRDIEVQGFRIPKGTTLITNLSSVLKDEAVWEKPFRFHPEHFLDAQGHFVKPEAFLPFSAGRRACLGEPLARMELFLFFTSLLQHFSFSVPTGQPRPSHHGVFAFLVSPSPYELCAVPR

Compound	activity, negative = inhibition	AC50
CC(C)(C)NC(=O)COC(=O)c1cncc(Br)c1	-14.1%	
Cc1nc(NS(=O)(=O)c2ccccc2C)c2c3c(sc2n1)CCC3	-4.47%	
Cc1noc(C)c1C(=O)N1CCC2(CCN(C(=O)NC(C)C)CC2)CC1	11.3%	
CN(C)c1ccc(-c2ccc3ncnc(NC4CC4)c3c2)cc1	-18.2%	
CC(C)NC(=O)N1CCN(c2ccncc2S(=O)(=O)N2CCOCC2)CC1	1.71%	
COc1ccc(OC[C@@H](CO)OC)cc1	-7.62% [at 11.4 µM]	
O=C(CSc1nc2ccccc2s1)N1c2ccccc2Sc2ccc(C(F)(F)F)cc21	-0.671%	
O=C(Nc1cccc(F)c1)N1CCCC2(CCN(C(=O)c3cc(C(F)(F)F)cc(C(F)(F)F)c3)CC2)C1	-4.07%	
Cn1nc(C(F)(F)F)c(/C=N/OCc2c(Cl)cccc2Cl)c1Cl	-4.38%	
COc1ccc(/C=N\NC(=O)O)cc1	12.1% [at 11.4 µM]	
CC(=O)NC1(c2cccc(F)c2)CCN(CC(=O)NC2CCCCC2)CC1	-8.39%	
CN(CCO)Cc1ncccc1O	-1.69% [at 11.4 µM]	
CCCC[C@H]1C[C@@H]1[C@@H]1N(P(=O)(c2ccccc2)c2ccccc2)[C@](CO)(c2ccccc2)CC12CC2		2510 nM (active)
Cc1cc(C)n(-c2ccc(C(=O)Nc3cc(C(F)(F)F)ccc3N3CCOCC3)cc2)n1	-3.17%	
CCn1c(C)c(C)c2cc(C(=O)Nc3cccc(Cl)c3)ccc21	-26.9%	
O=C(Nc1cccc(F)c1)N1CCC2(CC1)CCN(C(=O)c1csnn1)CC2	-19.8%	
CC1CCN(C(=O)CN(C)S(=O)(=O)c2cccc3nsnc23)CC1	-2.18%	
COc1cccc(CNCc2ccc(SC)cc2)c1OC		3160 nM (active)
O=C(NCc1ccc(F)cc1)C1CCN(S(=O)(=O)N2CCCCC2)CC1	-7.67%	
COc1ccccc1-c1nnc(NC(C)=O)s1	-3.89%	
c1ccc(N2CCN(CCCOc3ccc4c(c3)OCO4)CC2)cc1		126 nM (active)
CC(C)=NOCc1ccc(-c2cc(-c3ccccc3)no2)cc1	1.27% [at 11.4 µM]	
CN1C(=O)NC(c2ccc(O)cc2)C(C(=O)c2cccs2)C1(O)C(F)(F)F (stereo not given)	-6.24%	
Cc1cc(=O)[nH]c2ccccc12	0.998%	
COc1ccc(NS(=O)(=O)c2ccc(I)cc2)cc1N1CCN(C)CC1	-4.44%	
O=C1CCCC=C1[C@@H](O)COCc1ccccc1	-20.2% [at 11.4 µM]	
Cc1nn(Cc2ccc(Cl)cc2)c(C)c1NC(=O)Cn1nc([N+](=O)[O-])c(Cl)c1C	2.61%	

Compound	activity, negative = inhibition	AC50
CCOC(=O)c1cc2c(=O)n3ccccc3nc2n(CCCOC)c1=NC(C)=O	3.85%	
N#Cc1ccc(Oc2nc(C(N)=O)cc(-c3ccccc3)n2)cc1	-4.01%	
CN(C)c1ncc2nc(-c3cccs3)c(=O)n(CCc3ccccc3)c2n1	-3.61%	
CCOc1ncccc1C(=O)OCC(=O)Nc1cc(C)ccc1C	-28.7%	
CN(C)CCCNc1c(C(=O)O)cnc2c1cnn2C	6.96%	
Cc1ccc(S(=O)(=O)N2CCN(C(=O)c3ccccc3)C2C(C)C)cc1 (stereo not given)		14100 nM (active)
Cc1nn(C)c(Cl)c1NC(=O)OCc1ccc(Cl)cc1Cl	-12.9%	
CCNc1ncc2nc(CCc3ccccc3)c(=O)n(-c3ccccc3)c2n1		100 nM (active)
Cc1cc(C)n(-c2nc(SCCN(C)C)c3c4c(sc3n2)CCCC4)n1		794 nM (active)
CCOC(=O)c1c(NC(=O)C2C3CCC(O3)C2C(=O)O)sc(C)c1-c1ccc(C)cc1 (stereo not given)	-1.43%	
CSCC[C@H](NC(=O)CC(C)(C)C)c1nc2ccccc2[nH]1	-2.27%	
CS(=O)c1ccccc1-c1nc(-c2cc(C(F)(F)F)cc(C(F)(F)F)c2)no1 (stereo not given)	-17%	
O=C(O)/C=C1\NC(=O)c2ccccc21	18.6%	
CCN(CC)CCN1c2ccccc2Sc2ccc3ccccc3c21		631 nM (active)
COc1ccc(S(N)(=O)=O)cc1C(=O)NCCCN1CCN(c2ccc(C)cc2)CC1	5.97%	
Cc1ccc(CS(=O)(=O)CCC(=O)NCCCN2CCCC2=O)cc1	-2.33%	
Cc1cccc(C)c1NC(=O)CSc1nc(C)c(CC(=O)c2ccc(Br)cc2)c(C)c1C#N	-9.75%	
C/C(=N\NC(=O)c1cccc(F)c1)c1ccc(Br)s1	-1.08%	
COc1cccc(-c2nc(N(C)C)c3ccccc3n2)c1		12600 nM (active)
O=C(Nc1nnc(C2CC2)s1)c1ccncc1	-18.1%	
CCOc1ccc(-n2c(SCC(=O)Nc3ccc(OC)cc3OC)nc3c(c2=O)SCC3)cc1		2240 nM (active)
O=C(c1ccco1)N1CCC2(CC1)CCN(c1ccc(-c3ccccc3)cc1)CC2	3.42%	
COc1ccc(/C=C2/S/C(=N/N=C3\CC4CCC3(C)C4(C)C)NC2=O)cc1 (stereo not given)	-4.41%	
Cc1nnc(SCC(=O)N2CC(=O)Nc3ccccc32)n1Cc1ccccc1	-3.02%	
COc1cc([C@H](O)C(=O)O)ccc1O	3.7%	
CC1CCCC(C)N1CC(O)COCC1COc2ccccc2O1 (stereo not given)		1780 nM (active)
CC(=O)NC(CCS(C)(=O)=O)C(=O)Nc1c(F)cccc1F (stereo not given)	4.81%	

Compound	activity, negative = inhibition	AC50
CC(=O)N1CCC2(CC1)CCN(c1ccc(-c3ccccc3)cc1)CC2	-6.74%	
CCOC(=O)CSc1nnc(Cc2cc(=O)[nH]c(=O)[nH]2)n1-c1cccc(OC)c1	0.419%	
O=C1CCCC=C1[C@@H](O)C1CCCCC1	11.1% [at 11.4 µM]	
Nc1cc2c(nc3c4ccccc4c(N)cc3[n+]2-c2cccc3ccccc23)c2ccccc12 (tested in a mixture with another compound)		1580 nM (active)
c1cncc(-c2cncnc2-n2ccnc2)c1	-0.954%	
O=C1Nc2ccc(F)cc2C12SCCS2	-4.91%	
COc1ccc(C(=O)Nc2ccc3c(c2)nc(CN2CCN(C(C)=O)CC2)n3C)cc1	-2.59%	
O=C(/C=C/c1cc2c(cc1Br)OCO2)NCc1ccc(Cl)cc1	-23.8%	
COc1ccc(-n2c(=O)[nH]cc(C(=O)Nc3ccc4c(c3)OCCO4)c2=O)cc1	3.8%	
Cc1nnc(-c2cnn(-c3ccccc3)c2N)n1Cc1ccc(F)cc1	9.82%	
C[C@]12CC[C@H]3c4ccc(O)cc4CC[C@@H]3[C@H]1CC[C@@H]2OC(=O)CCC1CCCC1	1.36% [at 11.4 µM]	
O=C(N/N=C/c1ccc(Br)s1)c1ccccc1[N+](=O)[O-]	-16.7%	
C[C@@H](CN1CCC(Cc2ccccc2)CC1)[C@H](O)c1ccc(O)cc1		1000 nM (active)
CCSc1nnc(NC(=O)Cc2ccc(OC)c(OC)c2)s1	6.23%	
CC(=O)c1ccc(N2CCC(c3cc(-c4ccc(Cl)cc4)n[nH]3)CC2)c([N+](=O)[O-])c1	-10.3%	
O=C(Nc1cc2c(oc1=O)CCCC2=O)c1ccc(Cl)cc1	-15%	
CC(C)CN1CC2(CCN(C(=O)c3cccc(F)c3)CC2)C1	7.2%	
O=C1NCCN1Cc1cccc(Cl)c1	2.96%	
COc1ccc(/C(O)=C2\C(=O)C(=O)N(c3cc(C)on3)C2c2ccc(OC)c(OC)c2)cc1OC (stereo not given)	12.4%	
COCC(=O)N1CCC2(CCCN(C(=O)Nc3cccc(F)c3)C2)CC1	1.9%	
CN(C)CC(C)(C)CN1c2ccccc2Sc2ccccc21		200 nM (active)
COc1ccc([C@@H]2Sc3ccccc3N(CCN(C)C)C(=O)[C@@H]2OC(C)=O)cc1	-0.971%	
CCOc1[nH]n(-c2ccccc2)c(=O)c1C=Nc1ccc(Cl)cc1	-9.63%	
COc1ccc(CNC(=O)Nc2cccs2)cc1OC	-3.61%	
COC(=O)CSc1ccc2nnc(-c3ccc(F)cc3)n2n1	17.6%	
CCOc1c(Cl)cc(C(=O)Nc2ccccc2-c2ccccc2)cc1Cl		12.6 nM (active)
O=C(c1ccco1)N1CCC2(CC1)CN(c1cccc(-c3ccccc3)c1)C2	-7.16%	

Compound	activity, negative = inhibition	AC50
COc1ccc(NC(=O)c2cc(S(=O)(=O)N3CCS(=O)(=O)CC3)ccc2Cl)cc1	8.12%	
COC(=O)COc1ccsc1C(=O)OC	16.8%	
CCOC(=O)C1C(=O)C=C(c2ccc(C)cc2)CC1c1ccco1 (stereo not given)	-21.1%	
Cc1cc(C)c(S(C)(=O)=O)c(Oc2ccc(F)cc2)n1	-5.79%	
Cc1ccc(OC(=O)N2CCOCC2)cc1	6.26%	
Cn1c(=O)c(-c2cc(F)cc(F)c2)nc2cnc(Oc3ccccc3)nc21	-4.71%	
Cc1sc(NC(=O)C2C3CCC(O3)C2C(=O)O)c(C(=O)OC(C)C)c1-c1ccc(Cl)cc1 (stereo not given)	-1.24%	
FC(F)(F)c1ccccc1-c1ccc2ncnc(NC3CC3)c2c1		20000 nM (active)
O=C(O)c1nn(-c2ccc(Cl)cc2)c2c1C(=O)c1ccccc1C2=O	-7.18% [at 11.4 µM]	
COc1ccc(NC(=O)c2ccc(C)cc2Cl)c([N+](=O)[O-])c1		891 nM (active)
Cc1cc(=O)oc(C)c1C(=O)Nc1ccc(Cl)cn1	2.86%	
OC[C@H]1NC[C@@H](O)[C@@H](O)[C@H]1O	-17.5%	
Clc1ccc(-c2nnc(-c3ccco3)o2)cc1	-8.43%	
CCCC[C@H]1C[C@@H]1[C@@H]1N(P(=O)(c2ccccc2)c2ccccc2)C[C@@](O)(c2ccccc2)CC12CC2		15800 nM (active)
Cc1ccc(-c2ccc(CCC(=O)O)o2)cc1	-9.28%	
CN(CC(=O)Nc1ccc(F)c(F)c1)S(=O)(=O)c1cccc2nsnc12	-69.1%	
Cn1cc(-c2nc3cnc(Oc4ccccc4)nc3n(CCC#N)c2=O)c2ccccc21	2.05%	
CCCn1c(CC)nc([N+](=O)[O-])c1S(=O)(=O)c1ccccc1	-12%	
CCN(/C=N/c1sc2c(c1C#N)CCCCC2)CC	-33.3%	
Cc1ccc(-c2nc3ccccc3o2)cc1NC(=O)Cc1cccs1	28.6%	
COc1ccc(NC(=O)N2CC[C@@]3(CCCN(C(=O)c4cccc(F)c4)C3)C2)cc1	6.12%	
CCN(CC)[C@@H](C)CN1c2ccccc2Sc2ccccc21		158 nM (active)
CCOC(=O)C1CCCN(S(=O)(=O)c2ccccc2)C1 (stereo not given)	-11.5%	
C=CCNc1cnn(-c2ccc(C)cc2)c(=O)c1Cl	0.192%	
